Some structures have more than one record in an assay (separate samples or runs), and their calls can disagree. Activity calls are given as the source filed them. How the source made its calls: active means hit-call score of the fitted dose curve at least 0.9, where 1 is the maximum; inactive means score below 0.9.

Assay [1] is described as follows: ATG_GLI_CIS: Attagene CIS-FACTORIAL HepG2 Assay for human Zinc Finger Protein GLI1 (AID 2282945). To be noted: HepG2, Attagene cis-factorial reporter mRNA, GLI element; actives raise or lower the signal. An outline of the steps: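 Bidirectional curve fits relative to DMSO, using reporter mRNA levels from RT-PCR plus capillary electrophoresis. Cells were HepG2 transiently carrying cis-regulated reporter constructs, harvested 24 h after dosing.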

Assay [2] has as its target Bile acid receptor (Homo sapiens) (UniProt Q96RI1). Briefly: ATG_IR1_CIS: Attagene CIS-FACTORIAL HepG2 Assay for human Nuclear Receptor Subfamily 1 Group H Member 4 (NR1H4), IR1 submotif (AID 2282946). To be noted: IR1 reporter transcription, actives raise or lower the signal. An outline of the steps:
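HepG2 cells transiently transfected with multiplexed cis-element reporter units read endogenous transcription factor activity. After 24 h compound exposure, reporter mRNA was quantified by RT-PCR, fluorescent labelling, HpaI digestion and capillary electrophoresis; bidirectional fitting versus DMSO baseline.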

The nature of assay [3]: ATG_GRE_CIS: Attagene CIS-FACTORIAL HepG2 Assay for human Glucocorticoid Response Elements (GRE) (AID 2282947). To be noted: HepG2 GRE cis-reporter, Attagene multiplex mRNA; actives raise or lower the signal. The method, boiled down:
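Multiplexed cis-reporter mRNA induction, HepG2, 24 h post-dose. RT-PCR, FAM-labelled, HpaI-digested amplicons by CE. Bidirectional fit vs DMSO.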

Assay [4] in a line: ATG_ISRE_CIS: Attagene CIS-FACTORIAL HepG2 Assay for human Interferon Regulatory Factor 1 (IRF1) binding to an Interferon-Stimulated Response Element (ISRE) (AID 2282948). To be noted: HepG2 ISRE cis-reporter (Attagene), mRNA transcription readout; actives raise or lower the signal. An outline of the steps:
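Uses HepG2 liver cells transfected with cis-regulated reporters and measures mRNA 24 h post-dosing through RT-PCR, primer-extension labelling and capillary electrophoresis, with DMSO as negative control.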

Assay [5] in a line: ATG_M_32_CIS: Attagene CIS-FACTORIAL HepG2 Assay for M32 Transcription Factor (Internal Marker) (AID 2282949).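 Further: background control marker of the multiplexed CIS panel rather than a real target.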 To be noted: HepG2 Attagene cis-factorial M32 reporter, mRNA; actives raise or lower the signal. The method, boiled down:
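Transient MRTU transfection of HepG2; 24 h compound treatment; TriZol RNA, oligo(dT) RT, reporter PCR, 6-FAM primer extension, HpaI cut, CE. Gain/loss of signal vs DMSO.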

Assay [6] in a line: ATG_M_06_CIS: Attagene CIS-FACTORIAL HepG2 Assay for M06 Transcription Factor (Internal Marker) (AID 2282950). To be noted: HepG2 Attagene CIS-FACTORIAL M06 internal marker reporter; actives raise or lower the signal. An outline of the steps:
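HepG2 liver cells, 24 h exposure. Reporter transcripts from transfected cis-element constructs quantified by RT-PCR/capillary electrophoresis fluorescence. Bidirectional curve fit against DMSO.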

Assay [7] deals with Hypoxia-inducible factor 1-alpha (Homo sapiens) (UniProt Q16665). Briefly: ATG_HIF1a_CIS: Attagene CIS-FACTORIAL HepG2 Assay for human Hypoxia Inducible Factor 1 (HIF1A) (AID 2282951). To be noted: HepG2 Attagene cis-factorial HIF1a reporter transcription; actives raise or lower the signal. The method, boiled down:
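After 24 h chemical exposure of reporter-transfected HepG2 cells, reporter cDNA was PCR-amplified, labelled by 6-FAM primer extension (2 min 95 C, 20 s 68 C, 10 min 72 C), HpaI-cut (2 h, 37 C) and analysed by CE.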

Assay [8] has as its target Hepatocyte nuclear factor 6 (Homo sapiens) (UniProt Q9UBC0). Briefly: ATG_HNF6_CIS: Attagene CIS-FACTORIAL HepG2 Assay for human Hepatocyte Nuclear Factor 6 (HNF6) (AID 2282952). To be noted: HepG2 Attagene cis-factorial HNF6 reporter transcription; actives raise or lower the signal. An outline of the steps:
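Endogenous transcription factor activity in human HepG2 liver cells was captured through cis-regulated reporter constructs. After 24 h treatment, reporter mRNA was measured by RT-PCR with capillary electrophoresis, and activity was fitted in both directions relative to DMSO.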

Assay [9] can be described thus: ATG_MRE_CIS: Attagene CIS-FACTORIAL HepG2 Assay for human Metal Responsive Element (MRE) (AID 2282954). To be noted: HepG2 MRE cis-reporter transcription, Attagene multiplex; actives raise or lower the signal. The method, boiled down:
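Multiplexed cis-reporter assay in human HepG2 liver cells, 24 h incubation with test chemical. Reporter transcripts measured by RT-PCR and capillary electrophoresis; values from bidirectional curve fitting versus DMSO.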

The target in assay [10] is Heat shock factor protein 1 (Homo sapiens) (UniProt Q00613). Briefly: ATG_HSE_CIS: Attagene CIS-FACTORIAL HepG2 Assay for human Heat Shock Transcription Factor 1 (HSE) (AID 2282953). To be noted: HepG2 HSE cis-reporter, Attagene RNA transcription; actives raise or lower the signal. An outline of the steps: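 Endogenous transcription factor activity captured via cis-promoter reporter units transfected into HepG2; treatment lasted 24 h. Fluorescence intensity of reporter fragments analysed with bidirectional curve fitting, DMSO baseline.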
Chain of Heat shock factor protein 1 (Homo sapiens) (Q00613 whole entry, looked up, the tested form may be a part): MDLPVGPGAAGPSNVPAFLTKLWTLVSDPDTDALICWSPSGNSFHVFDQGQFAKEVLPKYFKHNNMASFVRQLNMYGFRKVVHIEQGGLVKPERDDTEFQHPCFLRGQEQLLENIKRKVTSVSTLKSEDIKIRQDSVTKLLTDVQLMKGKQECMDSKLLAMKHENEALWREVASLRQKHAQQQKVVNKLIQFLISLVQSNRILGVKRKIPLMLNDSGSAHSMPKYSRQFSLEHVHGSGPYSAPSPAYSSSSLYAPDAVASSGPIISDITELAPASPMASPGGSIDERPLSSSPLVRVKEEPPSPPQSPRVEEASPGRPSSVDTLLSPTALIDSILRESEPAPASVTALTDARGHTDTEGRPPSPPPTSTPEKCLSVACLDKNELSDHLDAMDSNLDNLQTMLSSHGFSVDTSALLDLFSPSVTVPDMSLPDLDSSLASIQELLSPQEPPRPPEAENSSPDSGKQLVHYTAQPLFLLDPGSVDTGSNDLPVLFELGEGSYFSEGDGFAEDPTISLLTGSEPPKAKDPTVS

Chain of Hypoxia-inducible factor 1-alpha (Homo sapiens) (Q16665 whole entry, looked up): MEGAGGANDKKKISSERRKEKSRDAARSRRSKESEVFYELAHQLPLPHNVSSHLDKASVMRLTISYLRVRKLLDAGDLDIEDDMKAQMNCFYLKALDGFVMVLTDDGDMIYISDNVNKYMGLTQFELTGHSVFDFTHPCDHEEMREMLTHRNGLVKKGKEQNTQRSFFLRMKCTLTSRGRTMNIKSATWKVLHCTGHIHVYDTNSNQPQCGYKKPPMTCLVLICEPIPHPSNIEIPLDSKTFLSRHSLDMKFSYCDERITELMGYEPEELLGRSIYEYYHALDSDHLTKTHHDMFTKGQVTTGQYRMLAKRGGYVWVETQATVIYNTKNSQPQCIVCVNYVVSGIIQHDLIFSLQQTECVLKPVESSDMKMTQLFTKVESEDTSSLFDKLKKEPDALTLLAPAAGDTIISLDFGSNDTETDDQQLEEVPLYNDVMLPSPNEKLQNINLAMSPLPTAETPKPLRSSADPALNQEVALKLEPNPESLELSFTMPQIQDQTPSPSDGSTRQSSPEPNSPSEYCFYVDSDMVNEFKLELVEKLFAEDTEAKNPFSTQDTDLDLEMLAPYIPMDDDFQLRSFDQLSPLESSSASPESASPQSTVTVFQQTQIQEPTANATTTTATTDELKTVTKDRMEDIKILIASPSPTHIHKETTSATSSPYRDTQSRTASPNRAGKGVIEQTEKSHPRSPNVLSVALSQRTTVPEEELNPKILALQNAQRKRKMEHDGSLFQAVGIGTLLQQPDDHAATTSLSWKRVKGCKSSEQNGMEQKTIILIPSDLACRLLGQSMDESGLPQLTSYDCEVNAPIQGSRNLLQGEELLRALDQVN
Chain of Hepatocyte nuclear factor 6 (Homo sapiens) (Q9UBC0 whole entry, looked up): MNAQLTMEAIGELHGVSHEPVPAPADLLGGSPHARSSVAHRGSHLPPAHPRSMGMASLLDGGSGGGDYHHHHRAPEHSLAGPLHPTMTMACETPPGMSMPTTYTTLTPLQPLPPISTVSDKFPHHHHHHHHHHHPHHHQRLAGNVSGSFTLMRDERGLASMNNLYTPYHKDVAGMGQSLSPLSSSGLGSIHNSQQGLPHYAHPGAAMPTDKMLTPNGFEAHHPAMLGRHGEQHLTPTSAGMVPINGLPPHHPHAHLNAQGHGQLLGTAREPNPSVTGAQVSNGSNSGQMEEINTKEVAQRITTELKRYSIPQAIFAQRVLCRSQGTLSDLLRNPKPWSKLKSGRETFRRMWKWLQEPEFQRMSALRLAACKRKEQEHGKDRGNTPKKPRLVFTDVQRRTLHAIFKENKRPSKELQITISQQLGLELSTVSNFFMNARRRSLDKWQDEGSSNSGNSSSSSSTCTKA
Chain of Bile acid receptor (Homo sapiens) (Q96RI1 whole entry, looked up): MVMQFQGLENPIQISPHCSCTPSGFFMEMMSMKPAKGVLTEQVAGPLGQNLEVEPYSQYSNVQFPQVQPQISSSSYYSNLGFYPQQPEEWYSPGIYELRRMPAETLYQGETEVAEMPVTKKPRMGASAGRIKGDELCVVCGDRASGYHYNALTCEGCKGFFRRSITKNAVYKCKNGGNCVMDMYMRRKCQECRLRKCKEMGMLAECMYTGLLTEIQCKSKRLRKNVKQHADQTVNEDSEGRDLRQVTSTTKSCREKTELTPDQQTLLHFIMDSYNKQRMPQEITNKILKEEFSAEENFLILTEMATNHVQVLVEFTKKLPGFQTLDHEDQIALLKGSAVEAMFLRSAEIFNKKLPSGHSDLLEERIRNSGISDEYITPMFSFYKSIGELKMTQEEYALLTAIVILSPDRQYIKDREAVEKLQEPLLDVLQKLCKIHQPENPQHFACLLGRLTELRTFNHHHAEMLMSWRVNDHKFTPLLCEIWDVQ

As to `C#CCOS(=O)OC1CCCCC1Oc1ccc(C(C)(C)C)cc1` (stereo unspecified), the call in assay [1], in assay [2], in [3], in assay [4], in assay [5] and in assay [6] was inactive. In addition, the molecule was classed as inactive in [8]. Besides, the half-maximal activity concentration (AC50) in assay [7] and in [9] was 2.4 µM (active) each time.

Regarding `CC1COC(Cn2cncn2)(c2ccc(Oc3ccc(Cl)cc3)cc2Cl)O1` (stereo unspecified), the result in assay [1], in [2], in assay [3], in assay [4], in [5] and in assay [6] was inactive. In addition, the call in assay [7] and in assay [8] was inactive. Besides, the concentration at half-maximal activity (AC50) in [9] is 3.17 µM (active).

Consider `COc1cnc(OC)n2nc(NS(=O)(=O)c3c(OCC(F)F)cccc3C(F)(F)F)nc12`, for which the molecule was classed as inactive in [1], in assay [3], in assay [4], in assay [5], in assay [6] and in [7]. The result in [8] and in [9] was inactive.

For `C=CCC1=C(C)[C@@H](OC(=O)[C@@H]2[C@@H](C=C(C)C)C2(C)C)CC1=O`, the outcome in assay [1], in assay [2], in assay [3], in [4], in assay [5] and in [6] was inactive. Besides, the result in assay [7] and in assay [8] was inactive. Further, the concentration at half-maximal activity (AC50) in assay [9] is 5.26 µM (active).

For `N#CC(CCc1ccc(Cl)cc1)(Cn1cncn1)c1ccccc1` (stereo unspecified), the call in assay [1], in assay [2], in assay [3], in [4], in [5] and in assay [6] was inactive. Moreover, the call in assay [7], in assay [8] and in assay [9] was inactive.

For `CC(Oc1ccc(Cl)cc1Cl)C(=O)O` (stereo unspecified), the result in assay [1], in [2], in assay [3], in [4], in assay [5] and in assay [6] was inactive. The call in assay [7], in assay [8] and in assay [9] was inactive.

Take `OC(c1ccc(Cl)cc1)(c1cncnc1)c1ccccc1Cl` (stereo unspecified): the molecule was classed as inactive in assay [1], in [3], in [4], in assay [5], in assay [6] and in assay [7]. Further, the result in assay [8] and in assay [9] was inactive. For the same molecule, the half-maximal activity concentration (AC50) in assay [3] was 0.622 µM (active); in [9], 70.8 µM (active).

With `CNC(=S)S`, the outcome in [1], in [3], in assay [4], in assay [5], in assay [6] and in assay [7] was inactive. Besides, the molecule was classed as inactive in [8] and in assay [9]. Further, the results for the concentration at half-maximal activity (AC50) in assay [4] and in assay [9] were 73.5 µM (active) and 70.4 µM (active), respectively.

As for `CCc1nn(C)c(C(=O)NCc2ccc(C(C)(C)C)cc2)c1Cl`, the result in assay [1], in [2], in [3], in assay [4], in assay [5] and in assay [6] was inactive. The molecule was called inactive in [7] and in [8]. Further, in assay [9], the AC50 is 2.3 µM (active).

For `O=C(O)COc1nc(Cl)c(Cl)cc1Cl`, the molecule was called inactive in assay [1], in [2], in assay [3], in [4], in assay [5] and in [6]. The outcome in [7], in [8] and in [9] was inactive.

As for `CCOC(=O)C(Cl)Cc1cc(-n2nc(C)n(C(F)F)c2=O)c(F)cc1Cl` (stereo unspecified), the outcome in [1], in [2], in assay [3], in assay [4], in [5] and in assay [6] was inactive. In addition, the result in assay [7], in assay [8] and in assay [9] was inactive.

Consider `CCCN(CCC)c1c([N+](=O)[O-])cc(S(N)(=O)=O)cc1[N+](=O)[O-]`, for which the result in assay [1], in assay [2], in assay [3], in assay [4], in assay [5] and in [6] was inactive. The outcome in assay [7], in [8] and in assay [9] was inactive.

`Cc1cc(Cl)ccc1OCC(=O)O`: the call in assay [1], in [3], in assay [4], in assay [5], in assay [6] and in assay [7] was inactive. In addition, the outcome in assay [8], in [10] and in [9] was inactive.

As to `CO/C=C(/C(=O)OC)c1ccccc1Oc1cc(Oc2ccccc2C#N)ncn1`, the outcome in assay [1], in assay [3], in assay [4], in [5], in assay [6] and in [7] was inactive. Also, the call in [8] was inactive. In addition, in [9], the AC50 is 50 µM (active) [middle of 6 runs].

A word on the AC50: it is the midpoint of the concentration-response curve, whichever way the signal moves.

The values above are taken from PubChem BioAssay (EPA / NIEHS).
